# “And” between values parts separate entries of the source, which are not always exact repeats. Equal entries are not always repeated. The source made the active and inactive calls. A call without a number means that no potency is given here. Calls come from the whole dose curve.
# Biological target: Acetylcholinesterase (Homo sapiens) (UniProt P22303)
# Assay: Acetylcholinesterase (AChE) small molecule antagonists: enzyme-based qHTS assay (AID 1347397); note: nearly all actives have a fitted effect of over 55% in size
# Conditions: Potency: AChE enzyme activity inhibition; series mostly up to 115 µM
# From the text: National Center for Advancing Translational Sciences [NCATS]
# Division of Preclinical Innovation [DPI]
# U.S. Environmental Protection Agency [EPA]
# National Institutes of Environmental Health Sciences [NIEHS]
# National Toxicology Program [NTP]
# U.S. Food and Drug Administration [FDA]
# Acetylcholinesterase (AChE) is the primary cholinesterase in the body that hydrolyzes a key neurotransmitter, acetylcholine. Inhibition of AChE activity can lead to neurotoxicity. The known inhibitors include organophosphorous pesticides (OP), chemical warfare agents, drugs, and various phytochemicals.
# An enzyme-based assay with the recombinant human AChE and Amplite Colormetric acetylcholinesterase assay kit (AAT Bioquest, Sunnyvale, CA) was used to evaluate the chemicals in the Tox21 10K library that inhibit AChE activity. The assay uses 5, 5-dithiobis-(2-nitrobenzoic acid) (DTNB) to quantify the thiocholine produced from the hydrolysis of acetylthiocholine by AChE.
# Tox21 Assay Protocol Summary:
# For the enzyme-based AChE assay, recombinant human AChE (50 mU/mL) in 4 uL/well was dispensed into black, clear-bottom 1536-well plates using a Multidrop Combi dispenser (Thermo Scientific, MA). Then, 23 nL of compound or DMSO (vehicle control) was transferred into the assay plates by a Pintool Station (Wako Automation, CA). The plates were incubated for 30 min at room temperature, followed by the addition of 4 uL of colorimetric detection cocktail solution (DTNB, acetylthiocholine) into each well using a Flying Reagent Dispenser (Beckman Coulter, CA) and then 10 min incubation at room temperature.
# Potency is the fitted concentration of half-maximal effect.
# Chain of Acetylcholinesterase (Homo sapiens) (P22303 whole entry, looked up): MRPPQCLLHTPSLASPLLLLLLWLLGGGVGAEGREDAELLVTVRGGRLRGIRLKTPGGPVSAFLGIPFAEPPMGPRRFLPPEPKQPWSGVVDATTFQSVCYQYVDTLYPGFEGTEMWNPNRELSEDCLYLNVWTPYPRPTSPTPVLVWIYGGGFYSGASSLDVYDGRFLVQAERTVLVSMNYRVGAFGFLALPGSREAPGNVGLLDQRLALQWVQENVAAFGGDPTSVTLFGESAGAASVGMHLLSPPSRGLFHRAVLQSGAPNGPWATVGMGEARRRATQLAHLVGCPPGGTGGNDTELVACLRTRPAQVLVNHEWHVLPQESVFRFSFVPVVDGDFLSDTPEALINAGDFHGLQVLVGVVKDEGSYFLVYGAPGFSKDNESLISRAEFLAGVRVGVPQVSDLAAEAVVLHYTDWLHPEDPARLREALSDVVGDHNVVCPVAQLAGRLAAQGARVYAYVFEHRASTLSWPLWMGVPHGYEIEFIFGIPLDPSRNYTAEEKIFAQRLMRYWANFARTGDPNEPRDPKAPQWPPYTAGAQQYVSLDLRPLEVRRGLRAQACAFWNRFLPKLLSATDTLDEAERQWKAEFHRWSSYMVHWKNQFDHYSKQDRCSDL
row,SMILES,Potency
1,C=CCN=C=S,inactive
2,COc1nc(NC(C)C)nc(NC(C)C)n1,inactive
3,C[C@H]1C(=O)O[C@@H]2CCN3CC=C(COC(=O)[C@](C)(O)[C@]1(C)O)[C@H]23,inactive
4,CC[N+](=O)[O-],inactive
5,Nc1ccc([As](=O)(O)O)cc1,inactive
6,COS(=O)(=O)OC,inactive
7,O=C(O)C(Br)Br,inactive
8,CCOP(=S)(OCC)Oc1cc(C)nc(C(C)C)n1,inactive
9,CN1C(=O)CCS(=O)(=O)C1c1ccc(Cl)cc1 (stereo not given),inactive
10,Cc1cc(Cl)ccc1OC(C)C(=O)O (stereo not given),inactive
11,OC[C@@H](O)[C@H]1O[C@@H]2O[C@H](C(Cl)(Cl)Cl)O[C@@H]2[C@H]1O,inactive
12,O=C(O)c1cc(Oc2ccc(C(F)(F)F)cc2Cl)ccc1[N+](=O)[O-],inactive
13,CN(C)CCC#N,inactive
14,CC(C)(C)C(=O)CCl,inactive
15,c1ccc2c(c1)CCCC2,inactive
16,CCNc1nc(Cl)nc(NC(C)C)n1,inactive
17,ClCCOCCCl,inactive
18,O=S(=O)(O)OOS(=O)(=O)O,inactive
19,Nc1cccc(Cl)c1,inactive
20,CN(C)C(=O)Cl,inactive

row,SMILES,Potency
1,CNCC(O)c1ccc(O)cc1 (stereo not given),inactive
2,Cc1ccc(O)c(C)c1,inactive
3,ClC(Cl)c1ccccc1,inactive
4,Nc1ncc([N+](=O)[O-])s1,inactive
5,CCOP(=S)(OCC)Oc1ccc([N+](=O)[O-])cc1,24.5 µM (active)
6,C=CC#N,inactive
7,COP(=S)(OC)SCN1C(=O)c2ccccc2C1=O,inactive
8,Nc1nc(N)nc(NC2CC2)n1,inactive
9,CNC(=O)O/N=C/C(C)(C)S(C)=O (stereo not given),572 nM (active) and 316 nM (active)
10,O=C(O)CCCc1ccc(N(CCCl)CCCl)cc1,inactive
11,Cc1cccc(C)c1NC(=O)CN1CCCC1=O,inactive
12,O=[N+]([O-])c1ccc(Cl)c(Cl)c1,inactive
13,CCCCC(CC)C(=O)Cl (stereo not given),inactive
14,COC(C)(C)CCCC(C)C/C=C/C(C)=C/C(=O)OC(C)C (stereo not given),inactive
15,Cc1cccc(C)c1N,inactive
16,Cc1ccc(N=C=O)cc1N=C=O,inactive
17,O=C(O)COc1ccccc1,inactive
18,C=C(C)C(=O)OCC(CC)CCCC (stereo not given),inactive
19,CCOC(=O)CC(SP(=O)(OC)OC)C(=O)OCC (stereo not given),3.38 µM (active) and 5.64 µM (active)
20,O=C(O)Cc1ccccc1,inactive

# — PubChem BioAssay (Tox21)
